Compound activity as filed in PubChem.
LDHA block: blocks human lactate dehydrogenase A | 480,000 compounds, 0.15% hits | activity change, % (values are at about 110 or 230 µM) | AID 1347041 | purified LDHA, NADH/diaphorase-resazurin fluorescence; hits give low values | P00338; in the data active = activity change below about -30%; inconclusive = mostly about -25% to -30%;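 also: plate controls were DMSO wells for no effect and wells without enzyme for full effect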
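LDH5 2 nM; NADH 0.06 mM, pyruvate 0.2 mM; 200 mM Tris pH 7.4, EDTA, Tween-20; 5 min RT. Detection: diaphorase 0.133 mg/mL + resazurin 37 µM, fluorescence ex540/em590 at 0 and 20 min; normalized to enzyme-free and DMSO wells.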
D1 antagonist: blocks dopamine activation of the human D1 receptor. P21728. HEK293 TREx D1 cells, calcium flux, dopamine EC80; hits give low values. activity change, negative = inhibition, % at 10 µM. 360,000 compounds, 3.2% hits; in the data active = activity change below about -30%; also: % is scaled to controls: 0 for no effect and ±100 for the full control effect
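Using tetracycline-induced force-coupled D1 Hek293 cells and a calcium dye, signals were followed for 180 s after compound, then for 180 s after EC80 dopamine, to detect inhibitors.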
D1 PAM: human D1 dopamine receptor positive modulation. HEK293 TREx D1 cells, calcium flux, dopamine EC20 potentiation. potentiation, % at 10 µM. 360,000 compounds, 0.036% hits; in the data active = potentiation above about 30%; also: 0% is about no effect
TRHR agonist-1: activates the human TRH receptor. TRHR cells, calcium flux fluo-8, FDSS agonist mode. activation, % at 2 µM. 360,000 compounds, 0.18% hits. AID 493084; in the data active = activation above about 30%; also: 0% is about no effect
Target sequence (P34981 whole entry, looked up): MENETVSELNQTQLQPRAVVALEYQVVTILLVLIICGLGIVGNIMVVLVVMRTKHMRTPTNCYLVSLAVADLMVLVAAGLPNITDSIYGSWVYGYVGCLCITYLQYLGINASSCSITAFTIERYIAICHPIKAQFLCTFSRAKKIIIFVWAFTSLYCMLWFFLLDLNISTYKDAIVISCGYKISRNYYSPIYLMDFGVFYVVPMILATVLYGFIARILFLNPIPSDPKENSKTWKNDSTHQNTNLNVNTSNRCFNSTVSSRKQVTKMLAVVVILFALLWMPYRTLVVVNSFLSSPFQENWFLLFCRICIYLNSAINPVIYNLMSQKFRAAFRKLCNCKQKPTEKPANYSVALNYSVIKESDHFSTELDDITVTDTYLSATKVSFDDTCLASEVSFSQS
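Read-out: compound-evoked intracellular calcium rise in TRHR cells, fluo-8 dye, kinetic FDSS fluorescence at 1 s/cycle following a 10-cycle baseline. Cells cultured overnight before dye loading (30 min–1.5 h, RT).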
TRHR enhancer-1: allosterically enhances the human TRH receptor | P34981 | TRHR cells, fluo-8 calcium fluorescence, EC20 TRH enhancement | enhancement, % at 2 µM | 360,000 compounds, 0.66% hits; in the data active = enhancement above about 30%; also: 0% is about no effect
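Enhancer read-out: after compound pinning and an initial kinetic agonist-mode read, an EC20 of TRH (10 nM final) was injected and fluo-8 calcium signal (Ex 480/Em 530) followed at 1 s/cycle for 100 cycles in TRHR-expressing cells.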
D1 agonist: human D1 receptor agonism; P21728; HEK293 T-REx D1 cells, calcium flux, agonist mode; activation, % at 2 µM; 360,000 compounds, 1% hits; in the data active = activation above about 30%; also: 0% is about no effect
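Tetracycline-induced HEK293 TREx D1 cells, force-coupled to calcium signalling, were dye-loaded with a no-wash calcium kit. Compound was pin-added after a 10 s baseline. Fluorescence was read kinetically at 1 cycle/s for 180 s, with calcium rises flagged as agonism.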
TRHR enhancer-2: confirmation of human TRH receptor allosteric enhancers; shares compounds with TRHR enhancer-1; TRH receptor cell assay, enhancer confirmation qHTS; activity change, negative = inhibition, % at 46.1 µM; 970 tested, under 10 active; AID 493076;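 also: compound effect scored on response to added TRH at EC20 of 10 nM; 0% is about no effect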
TRHR agonist-2: human TRH receptor agonism confirmation; shares compounds with TRHR enhancer-1; TRHR-expressing cells, agonist activation read-out; Potency, µM (series often up to 46.1 µM), without a hit: at the top dose activation, actives largely listed as activators; 970 compounds, 8% hits; also: potency is read from the fitted curve at half-maximal effect; 0% is about no effect; nearly all actives have a fitted effect of over 75% in size
* = called active by the depositor; ? = inconclusive; . = not tested or not shown. Rows were chosen to be rich in hits. Some 3.6% of all compounds tested hit in one or more screens of this group. Unless noted, calls follow the shape of the dose curve; as a rule, active = well fitted curve in the direction sought with a large enough effect; inconclusive = small, poorly fitted or top-dose-only effect, or another doubt; inactive = no such curve, though single readings can be large; an effect the other way counts as inactive or inconclusive.

SMILES	LDHA block	D1 antagonist	D1 PAM	TRHR agonist-1	TRHR enhancer-1	D1 agonist	TRHR enhancer-2	TRHR agonist-2
Cc1ccc(-c2cc(C(=O)N3CCN(C(=O)C4CC4)CC3)c3ccccc3n2)o1	-1	.	.	.	.	.	.	.
Cc1cc(NC(=O)c2ccc3nc(N4CCCCC4)sc3c2)ccc1Br	2	.	.	.	.	.	.	.
COc1ccc(C2C(C#N)=C(N)Oc3cc(N)ccc32)cc1 (stereo not drawn)	0	-3	-4	0	63*	2	7	-1%
Cc1ccc(-c2c(C)sc3nc[nH]c(=O)c23)cc1C	-6	-35*	-21	-1	47*	2	0	1%
CCOC(=O)c1nc2ccccc2nc1N1CCN(c2ccccc2)CC1	10	.	.	.	.	.	.	.
CCN1CCN(C(=O)c2cc(-c3ccc(OC)cc3)nc3ccccc23)CC1	-2	.	.	.	.	.	.	.
N#C/C(=C/c1ccc(F)cc1)c1nc(CCN2C(=O)c3ccccc3C2=O)cs1	0	-18	-8	28	7	22	-1	3%
COc1ccccc1N1C(C)=CC(=C(C#N)c2nc3ccccc3s2)C=C1C	12	-24	11	46*	-6	191*	?	18µM*
COc1cc(NC(=S)NCCc2c[nH]c3ccccc23)c(OC)cc1Cl	-3	-7	-1	0	49*	4	-7	2%
CC(=O)Nc1ccccc1-c1nn[nH]n1	-5	1	9	44*	11	2	-6	-1%
COc1ccc(N2CC(C(=O)Nc3c4c(nn3-c3ccc(OC)cc3)CS(=O)(=O)C4)CC2=O)cc1 (stereo not drawn)	9	-3	-14	0	13	0	.	.
CC(OC(=O)c1ccccc1-n1cnnn1)C(=O)Nc1ccc(N2CCOCC2)cc1 (stereo not drawn)	10	.	.	.	.	.	.	.
CC1CC(C)CN(C(=O)COC(=O)c2ccc(Cl)nc2)C1 (stereo not drawn)	-10	-18	-5	1	45*	1	-1	1%
Cc1c(C2(O)C(=O)Nc3ccc(F)cc32)c(=O)n(-c2ccccc2)n1C (stereo not drawn)	-1	4	-1	0	50*	3	0	-1%
Cc1ccc(S(=O)(=O)N(CC(=O)N2CCN(C)CC2)c2cccc(Br)c2)cc1	-2	.	.	.	.	.	.	.
C=CCn1c(C)cc(-c2csc(NC(=O)C3=COCCO3)n2)c1C	-1	19	-8	0	59*	2	-9	0%
Cc1nc2c(C)cccn2c1/C(O)=C1\C(=O)C(=O)N(CCN2CCOCC2)C1c1ccccc1F (stereo not drawn)	0	.	.	.	.	.	.	.
CSc1ccc(Cl)c(C(=O)NCc2ccc(-n3cccn3)cc2)c1	0	.	.	.	.	.	.	.
CC1(C)Cc2ccccc2C(NC(=O)c2ccc(Cl)cc2Cl)=C1C#N	4	.	.	.	.	.	.	.
O=C(Nc1ccc(Cl)cc1)c1cc(S(=O)(=O)N2CCCc3ccccc32)ccc1F	-14	9	1	2	-1	5	.	.
CCC(=O)N1CCN(c2nc(-c3ccco3)c3c(c2C#N)CC(C)(C)SC3)CC1	6	.	.	.	.	.	.	.
CC1=NN(c2ccccc2)C(=O)/C1=C\c1ccc(Br)s1	-1	5	4	0	9	2	.	.
CC(C1CC1)N(Cc1ccccc1)S(=O)(=O)c1cccc2nsnc12 (stereo not drawn)	25	.	.	.	.	.	.	.
O=C(Nc1ccccc1)/C(=C/c1ccc2c(c1)OCO2)NC(=O)c1ccco1	-6	0	-7	0	52*	3	2	0%
Cc1ccc(OCc2nnc3sc(-c4cccc(N(C)C)c4)nn23)cc1	2	.	.	.	.	.	.	.
SMILES	LDHA block	D1 antagonist	D1 PAM	TRHR agonist-1	TRHR enhancer-1	D1 agonist	TRHR enhancer-2	TRHR agonist-2
Nc1nc(SCc2c(Cl)cccc2Cl)n[nH]1	-5	-23	-9	-1	45*	0	1	4%
COc1cc(CN2CCNC(=O)C2CC(=O)NC2CCCC2)cc(OC)c1 (stereo not drawn)	7	0	-2	1	58*	-1	-7	0%
COCCn1c(N)c(C#N)c2nc3ccccc3nc21	23	-14	-1	0	1	-2	.	.
CCc1ccc(N2C(=O)CC(c3ccc(F)cc3)C3=C2COC3=O)cc1 (stereo not drawn)	.	-17	-5	0	73*	5	-6	1%
O=C(N/N=C/c1ccc(OCc2cnc(Cl)s2)cc1)c1ccncc1	0	-33*	-5	0	50*	16	1	2%
O=C(N/N=C/c1sc2ccccc2c1O)c1ccccc1	7	10	-1	38*	-6	60*	1	21µM*
Cn1c(C(=O)N2CCC(NC(=O)c3ccncc3)CC2)cc2ccccc21	0	.	.	.	.	.	.	.
CN(CCC#N)Cc1ccsc1	-5	.	.	.	.	.	.	.
CCOc1ccc(CNC(=O)CS(=O)(=O)Cc2nc(-c3ccc(OC)cc3)oc2C)cc1	-4	8	4	0	-6	29	.	.
O=C(C1CC1)N1CCN(c2nc(-c3ccccc3)c3ccccc3n2)CC1	10	.	.	.	.	.	.	.
C[C@H](NC(=O)NCCc1ccccc1F)C(=O)O	4	.	.	.	.	.	.	.
COC(=O)/C(C#N)=C1/C=Cc2ccccc2N1	0	-1	0	0	54*	-2	-7	?
Cc1cc(N2CCOCC2)nc2ccc(NC(=O)NCC(C)C)cc12	-4	.	.	.	.	.	.	.
Cc1ccccc1OCc1nnc(SCC(=O)O)n1-c1ccccc1	-2	3	-2	0	0	3	.	.
COCCNC(=O)c1cc2c(=O)n3cccc(C)c3nc2n1C	-1	1	4	0	41*	2	?	-1%
COc1ccc2oc(=O)c(C(=O)NC3CCCCCC3)cc2c1	5	5	0	0	51*	0	-2	-1%
COc1cnc(-c2ccccc2)nc1Oc1cccc(C)c1	-2	3	0	0	59*	5	-6	3%
CC(C)CCn1c(NCCO)nc2c1c(=O)n(C)c(=O)n2C	7	.	.	.	.	.	.	.
CCn1c(CC(=O)Nc2ccccc2)n[nH]c1=S	-5	7	0	0	52*	3	0	-1%
O=C(Nc1ccccc1C(=O)Nc1ccccc1)c1ccccc1F	-6	-9	-2	0	48*	2	?	1%
CCc1nn(CC(=O)N2CCC(C(N)=O)CC2)c(=O)c2cc3occc3n12	-4	22	1	1	-3	3	.	.
O=C(N/N=C/c1ccc(N2CCOCC2)c([N+](=O)[O-])c1)c1ccc(F)cc1	-10	.	-1	0	100*	-1	7	2%
